Source: PubChem BioAssay AID1224860 (National Center for Advancing Translational Sciences (NCATS), 2016)
Inconclusive results are not listed. A call without a number means that no potency is given here. Active and inactive are the calls of the source. Calls follow the shape of the dose curve; as a rule, active = well fitted cell-killing curve with a large enough effect; inconclusive = small, poorly fitted or top-dose-only effect; inactive = flat fitted curve, though single readings scatter.

test: Compound cytotoxicity measured by an ATP content assay as a counter-screen for lead compounds in human iPSC derived neural progenitor cells (hNPCs); conditions: human iPSC-derived NPC viability, ATP luminescence; series mostly up to 46.1 µM
Protocol: National Center for Advancing Translational Sciences [NCATS] Johns Hopkins University School of Medicine Florida State University Assay Overview: Many compounds can cause cytotoxicity at high compound concentrations. […] The compound cytotoxicity may also cause side effects or toxicity in human. Thus, the compound cytotoxicity needs to be measured in each cell type and each compound incubation time - same as these in the compound screening assay. The compound cytotoxicity can be measured by cell viability assays such as the ATP content assay. We use an ATP content assay kit for cell viability measurement. It measures ATP content (level) in human iPSC derived neural progenitor cells (hNPCs) using a luminescence readout that is proportional to viable cell numbers. Decrease in the luminescence signal after the compound treatment indicates reduced cell viability and cell death caused by compound treatment.
Assay Protocol Summary: The medium for hNPCs consists of DMEM/F12, N2 supplement (ThermoFisher, Cat.# 17502048), NEAA (ThermoFisher, Cat. # 11140050), 2 ug/ml heparin, 2 uM cyclopamine, and B27 (ThermoFisher, Cat. # 17504044). The ATP content assay kit (PerkinElmer, Cat.# 6016731) was used to determine cell viability. The reagent was reconstituted and prepared as described by the manufacturer. Cells were seeded in 384- or 1536-well assay plates and cultured at 37 C with 5% CO2 for 16 to 20 hours. The typical cell seeding density in the 1536-well plate assay is 350 cells/well in 3 ul medium for hNPCs in the tissue cultured treated/PDL coated plates. Compounds were added to cells and incubated for a specific time such as 6, 24, or 72 hours before addition of the reagent mixture of the ATP content assay kit at 1:1 ratio. After incubation at room temperature for 10 minutes, the luminescence intensity in assay plates was measured using a ViewLux plate reader (PerkinElmer). […] The percentage inhibitions of the decreased cell viability by small molecules were then calculated that indicate compound cytotoxicity.

Row | SMILES | Potency
1 | O=C(O)c1cccc(-c2noc(-c3ccccc3F)n2)c1 | 5.48 µM (active)
2 | Nc1nc2ccc([N+](=O)[O-])cc2s1 | inactive
3 | Cc1[nH]c(C=C2C(=O)Nc3ccccc32)c(C)c1CCC(=O)O | inactive
4 | O=C(O)c1cc([N+](=O)[O-])ccc1NCCCc1ccccc1 | inactive
5 | CC1(C)Cc2c(sc(NC(=S)NC(=O)c3ccccc3)c2C(=O)O)CO1 | inactive
6 | COc1cc2nc(N3CCN(C(=O)C4CCCO4)CC3)nc(N)c2cc1OC (stereo not given) | inactive
7 | CC(=Cc1ccccc1)C=C1SC(=S)N(CC(=O)O)C1=O | inactive
8 | CC(C(=O)O)c1ccc2c(c1)[nH]c1ccc(Cl)cc12 (stereo not given) | inactive
9 | Cc1ccc(C(=O)c2ccc(CC(=O)O)n2C)cc1 | inactive
10 | N#CC1(c2ccc(NC(=O)c3cccnc3NCc3ccncc3)cc2)CCCC1 | inactive
11 | CNC1[C@H](O)C(O[C@@H]2C(O)C(O[C@H]3O[C@H]([C@@H](C)NC)CC[C@H]3N)[C@@H](N)C[C@H]2N)OC[C@]1(C)O (stereo not given in full) | inactive
12 | O=C(O)c1ccccc1Nc1cccc(C(F)(F)F)c1 | inactive
13 | O=S(=O)(O)c1ccc2nc(-c3ccccc3)[nH]c2c1 | inactive
14 | O=C(O)[C@@H](c1ccc(OCc2ccc3ccccc3n2)cc1)C1CCCC1 | inactive
15 | CC(=O)OC(C)OC(=O)C(C)c1ccc(-c2ccccc2)c(F)c1 (stereo not given) | inactive
16 | C[C@H](NC(=O)C(=O)Nc1ccccc1C(C)(C)C)C(=O)N[C@@H](CC(=O)O)C(=O)COc1c(F)c(F)cc(F)c1F | inactive
17 | COc1ccc(CC2=NN3C([C@@H](CCc4ccccc4)[C@@H](C)O)=NC(C)C3C(=O)N2)cc1OC (stereo not given in full) | inactive
18 | CC=CC[C@@H](C)C(=O)[C@H]1C(=O)N[C@@H](C(C)C)C(=O)N(C)CC(=O)N(C)[C@@H](CC(C)C)C(=O)N[C@@H](C(C)C)C(=O)N(C)[C@@H](CC(C)C)C(=O)N[C@@H](C)C(=O)N[C@H](C)C(=O)N(C)[C@@H](CC(C)C)C(=O)N(C)[C@@H](CC(C)C)C(=O)N(C)[C@@H](C(C)C)C(=O)N1C | inactive
19 | COCCn1c2c([n+](Cc3cnccn3)c1C)C(=O)c1ccccc1C2=O | 0.69 µM (active)
20 | O=C(Oc1ccccc1)c1cccc(C(=O)Oc2ccccc2)c1 | inactive

Row | SMILES | Potency
21 | O=C1c2ccccc2-[n+]2ccc3c([nH]c4ccccc43)c21 | 2.18 µM (active)
22 | O=C(/C=C/c1ccccc1)NCCO | inactive
23 | Cc1cc(O)c2ccccc2c1O | 4.89 µM (active)
24 | CN1CCN(c2cc3c(nn2)Oc2ccccc2N3C)CC1 | inactive
25 | Nc1ncnc2c1ncn2[C@@H]1O[C@@H](CO)[C@H](O)[C@H]1O | inactive
26 | Nc1ccc2c(c1)CN1C(=O)c3ccccc3C1=N2 | 6.73 µM (active)
27 | COc1ccc(-c2cc(=O)c3c(O)cc(O)cc3o2)cc1O | inactive
28 | N#C/C(=C\c1ccc(O)c(O)c1)C(=O)Nc1ccccc1 | inactive
29 | CC(C(=O)O)c1ccc(C(=O)c2ccccc2)s1 (stereo not given) | inactive
30 | O=C(O)CCC(=O)c1ccc(-c2ccccc2)cc1 | inactive
31 | Cc1nc(N)sc1-c1ccnc(Nc2ccc(N3CCOCC3)cc2)n1 | inactive
32 | CO[C@H]1C(=O)[C@]2(C)[C@@H](OC)C[C@H]3OC[C@@]3(OC(C)=O)[C@H]2[C@H](OC(=O)c2ccccc2)[C@]2(O)C[C@H](OC(=O)[C@H](O)[C@@H](NC(=O)OC(C)(C)C)c3ccccc3)C(C)=C1C2(C)C | inactive
33 | O[C@@H](COc1cccc2ncccc12)CN1CCN(C2c3ccccc3[C@@H]3[C@H](c4ccccc42)C3(F)F)CC1 (stereo not given in full) | inactive
34 | CC(=O)Oc1cccc2c1C(=O)c1c(OC(C)=O)cc(C(=O)O)cc1C2=O | inactive
35 | O=C(Nc1ccc([N+](=O)[O-])cc1Cl)c1cc(Cl)ccc1O | 8.69 µM (active)
36 | CS(=O)(=O)c1ccc(-c2cn3ccccc3n2)cc1 | 7.74 µM (active)
37 | c1ccc(CCNc2nc(-c3ccccc3)cs2)cc1 | inactive
38 | O=C(O)[C@H](CC(=O)N1C[C@@H]2CCCC[C@H]2C1)Cc1ccccc1 | inactive
39 | O=C1c2ccccc2C(=O)c2c1ccc(O)c2O | inactive
40 | Cc1c(N)c(=O)n(-c2ccccc2)n1C | inactive
